The source made the active and inactive calls. The rule behind the calls is not given here.
Assay: BioD-coupled fluorescence displacement counter-assay – biochemical, dry powder samples, counter-screen, dose response (AID 743363)
Settings: FL-DTB/streptavidin fluorescence displacement counter-screen; series mostly up to 10 µM

Q: With CC(=O)c1ccc(N2CC3CC2CN3C(=O)c2ccc3c(c2)OCO3)cc1 (stereo not given) as the compound, how does the outcome read?
A: inactive

Q: Which outcome does the source give for COc1ccc(NC(=O)N2CC[C@@H]3[C@@H](CO)N(C)c4ccc(-c5cccc(F)c5)cc4[C@@H]32)cc1 here?
A: inactive

Q: With CC(=O)c1ccc(N2CCN(C(=O)c3ccc4c(c3C)OCO4)CC2)cc1 as the compound, how does the outcome read?
A: inactive

Q: With CNS(=O)(=O)c1ccc(N2CCN(C(=O)c3ccc4c(c3)OCO4)CC2)cc1 as the compound, how does the outcome read?
A: inactive

Q: With COc1ccccc1NC(=O)N1CC[C@@H]2[C@@H](CO)N(C)c3ccc(-c4ccc(F)cc4)cc3[C@@H]21 as the compound, how does the outcome read?
A: inactive

Q: With CC(=O)c1ccc(N2CCN(C(=O)c3ccc4snnc4c3)CC2)cc1 as the compound, how does the outcome read?
A: inactive

Q: Which outcome does the source give for CN1c2ccc(-c3ccc(F)cc3)cc2[C@H]2[C@H](CCN2C(=O)Nc2ccc(F)cc2)[C@H]1CO here?
A: inactive

Q: With CCC(=O)N1CC[C@@H]2[C@@H](CO)N(C)c3ccc(-c4ccc(F)cc4)cc3[C@@H]21 as the compound, how does the outcome read?
A: inactive

Q: With CC(=O)c1ccc(N2CCCN(C(=O)c3ccc4c(c3)OCO4)CC2)cc1 as the compound, how does the outcome read?
A: inactive

Q: With CC(=O)c1ccc(N2CCN(C(=O)c3cc(Cl)c4c(c3)OCO4)CC2)cc1 as the compound, how does the outcome read?
A: inactive

Q: With CC(=O)c1ccc(N2CCN(C(=O)c3ccccc3Cl)CC2)cc1 as the compound, how does the outcome read?
A: inactive

Q: For CNC(=O)c1ccc(N2CCN(C(=O)c3ccc4c(c3)OCO4)CC2)cc1, which outcome is on record?
A: inactive

Q: For CN1c2ccc(-c3cccc(F)c3)cc2[C@@H]2[C@@H](CCN2C(=O)c2ccc3c(c2)OCO3)[C@@H]1CO, which outcome is on record?
A: inactive

Q: With CC(C)NC(=O)N1CC[C@@H]2[C@@H](CO)N(C)c3ccc(-c4ccc(F)cc4)cc3[C@@H]21 as the compound, how does the outcome read?
A: inactive

Q: With O=C(c1ccc2c(c1)OCO2)N1CCN(c2ccc(S(=O)(=O)C(F)F)cc2)CC1 as the compound, how does the outcome read?
A: inactive

Q: For COc1ccccc1NC(=O)N1CC[C@@H]2[C@@H](CO)N(C)c3ccc(-c4cccc(F)c4)cc3[C@@H]21, which outcome is on record?
A: inactive

Q: Which outcome does the source give for CN1c2ccc(-c3cccc(F)c3)cc2[C@H]2[C@H](CCN2C(=O)CCCCCCC(=O)O)[C@H]1CO here?
A: inactive

Q: With CN1c2ccc(-c3cccc(F)c3)cc2[C@H]2[C@H](CCN2C(=O)Cc2cccnc2)[C@H]1CO as the compound, how does the outcome read?
A: inactive

Q: Which outcome does the source give for CN1c2ccc(-c3ccc(F)cc3)cc2[C@H]2[C@H](CCN2C(=O)Cc2cccnc2)[C@H]1CO here?
A: inactive

Q: With CC(=O)c1ccc(N2CCN(C(=O)c3ccc4c(c3)OCO4)[C@H](C)C2)cc1 as the compound, how does the outcome read?
A: inactive

Q: For CC(=O)c1ccc(N2CCN(C(=O)c3cc4c(cn3)OCO4)CC2)cc1, which outcome is on record?
A: inactive

Q: Which outcome does the source give for COc1cccc(NC(=O)N2CC[C@@H]3[C@@H](CO)N(C)c4ccc(-c5cccc(F)c5)cc4[C@@H]32)c1 here?
A: inactive

Q: Which outcome does the source give for CC(=O)c1ccc(NCCNC(=O)c2ccc3c(c2)OCO3)cc1 here?
A: inactive

Q: Which outcome does the source give for CN1c2ccc(-c3cccc(F)c3)cc2[C@H]2[C@H](CCN2C(=O)Cc2ccccc2)[C@H]1CO here?
A: inactive

Q: Which outcome does the source give for O=C(c1ccc2c(c1)OCO2)N1CCN(c2ccc(S(=O)(=O)C(F)(F)F)cc2)CC1 here?
A: inactive

Q: With CN(C)S(=O)(=O)c1ccc(N2CCN(C(=O)c3ccc4c(c3)OCO4)CC2)cc1 as the compound, how does the outcome read?
A: inactive

Q: With COc1ccccc1C(=O)N1CCN(c2ccc(C(C)=O)cc2)CC1 as the compound, how does the outcome read?
A: inactive

Q: With CC(=O)c1ccc(N2CCN(C(=O)c3ccc4ocnc4c3)CC2)cc1 as the compound, how does the outcome read?
A: inactive

Q: Which outcome does the source give for CCCNC(=O)N1CC[C@@H]2[C@@H](CO)N(C)c3ccc(-c4ccc(F)cc4)cc3[C@@H]21 here?
A: inactive

Q: With CC(=O)c1ccc(N2CCN(C(=O)c3ccc4c(c3)OC(F)(F)O4)CC2)cc1 as the compound, how does the outcome read?
A: inactive

Source: PubChem BioAssay AID743363 (Broad Institute, 2014)
